The values below come from PubChem BioAssay AID624304 (Sanford-Burnham Center for Chemical Genomics, 2012).

By inhibition is commonly meant the change of the read-out against control, counted positive when it falls.

Molecules are shown by their SMILES. The whole screen tested about 360,000 compounds, of which about 1,800 (0.5%) were called active. Only a selection was taken, and actives are over-represented in it overall. Values without a mark were called inactive.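 The calls were made as follows: active = interference check ratio from 0.5 to 1.5 plus GFP to RFP signal ratio inhibition reaching or exceeding a fixed threshold (cut at about 30% in these data, passing the limit was not always enough); inactive = the rest.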

This assay in a line: gst-4 reporter inhibition in live C. elegans – whole organism, uHTS, GFP/RFP fluorescence ratio, strain VP596, SKN-1 inhibitor project, primary screen (AID 624304). To be noted: C. elegans VP596 Pgst-4::GFP/RFP ratio, acrylamide-induced, 24 h; at 21.8 µM; active compounds read high.
Regarding `Cc1ccc(P(=S)(c2ccc(C)o2)N2CCOCC2)o1`, the inhibition was 36.8% (active). Under `CN(C)C(=O)Oc1ccc(NC(=O)N2CCOCC2)cc1` stands 12%; under `CN(C)CC1Oc2ccccc2OC1(O)c1ccccc1` (stereo not given), -1.82%; under `CC[N+]1(C)CCCC(OC(=O)C(O)(c2ccccc2)c2ccccc2)C1` (stereo not given), -6.17%. In the case of `CC1CCCN1CCC(C(N)=O)(c1ccccc1)c1ccccc1` (stereo not given), the inhibition is -0.187%.
